{"source": "paper PMC5540273", "about": "(PLoS ONE, 2017);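 note: KINOMEscan kinase panel screen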", "data": [{"system": "PIM1", "conditions": "concentration: 1 μM,replicates: in singlicate; n = 1", "units": {"%Inh": "%"}, "values": [{"smiles": "CCCC(=O)Nc1n[nH]c2ncccc12", "note": "[SB-601436]", "%Inh": 0}, {"smiles": "O=C(NOCC1CC1)c1cc(Br)c(F)c(F)c1Nc1ccc(I)cc1Cl", "%Inh": 0}, {"smiles": "CS(=O)(=O)Nc1ccc(-c2ccnc3[nH]ccc23)cc1", "note": "[GSK993273]", "%Inh": 28}, {"smiles": "Cn1ccc2ncnc(Oc3ccc(NC(=O)Nc4cccc(C(F)(F)F)c4)c(Cl)c3)c21", "%Inh": 12}, {"smiles": "CN1CCN(CCCNc2nccc(-c3c(-c4ccc(F)cc4)nn4cc(C(N)=O)ccc34)n2)CC1", "note": "[GW622475]", "%Inh": 25}, {"smiles": "O=C(Nc1cccc(C(F)(F)F)c1)c1cccc(Oc2ccc3nccn3n2)c1", "%Inh": 0}, {"smiles": "COc1ccc(Nc2nccc(N3CCC(NC(=O)c4cccc(C#N)c4)C3)n2)cc1", "note": "(centres unmarked) [GSK1379730]", "%Inh": 0}, {"smiles": "Cc1ccc2c(-c3ccnc(Nc4ccc(C(F)(F)F)cc4)n3)cnn2n1", "note": "[GW819776]", "%Inh": 10}, {"smiles": "CN1CCN(CCNc2nc3cc(Oc4ccc(NC(=O)Nc5cc(C(F)(F)F)ccc5F)cc4)ccc3[nH]2)CC1.Cl.Cl", "note": "[GW768504]", "%Inh": 10}, {"smiles": "Cc1n[nH]c2cc(Nc3ccnc(Nc4cccc(CN5CCOCC5)c4)n3)ccc12", "note": "[GW682569]", "%Inh": 0}, {"smiles": "CN(c1ccc2c(c1)nc(NCc1ccc(F)cc1)n2C)c1ccnc(Nc2ccc(CS(C)(=O)=O)cc2)n1.Cl", "note": "[GW813244]", "%Inh": 18}, {"smiles": "CCOC(=O)N1CCC(n2cnc(-c3ccc(F)cc3)c2-c2ccnc(N)n2)CC1", "note": "[SB-219952]", "%Inh": 9}, {"smiles": "O=C(Nc1cccc(Oc2ccc3nccn3n2)c1)Nc1cccc(C(F)(F)F)c1", "%Inh": 0}, {"smiles": "Cc1cccc(-c2nc(Nc3ccncc3)c3sccc3n2)n1", "note": "[GW869641]", "%Inh": 27}, {"smiles": "C[C@@H](Oc1cc(-n2cnc3ccc(-c4ccncc4)cc32)sc1C(N)=O)c1ccccc1Cl", "note": "[GSK483724]", "%Inh": 46}, {"smiles": "CN(c1ccccc1CNc1nc(Nc2ccc3c(c2)CC(=O)N3)ncc1C(F)(F)F)S(C)(=O)=O", "%Inh": 0}, {"smiles": "C[C@@H]1CNc2c(sc3ccc4nc(-c5ccc(O)cc5)ccc4c23)C(=O)N1", "%Inh": 37}, {"smiles": "Cn1ccc2ncnc(Oc3ccc(NC(=O)Nc4ccnc(C(F)(F)F)c4)c(Cl)c3)c21", "%Inh": 5}, {"smiles": "CCn1c(-c2nonc2N)nc2cncc(Br)c21", "note": "[SB-738004]", "%Inh": 89}, {"smiles": "N#Cc1cccc(C(=O)NC2CCN(c3ccnc(Nc4ccc(F)cc4)n3)C2)c1", "note": "(centres unmarked) [GSK1379708]", "%Inh": 0}, {"smiles": "Cc1ccc(C(=O)Nc2ccc(Oc3ccc4nc(NC(=O)C5CC5)cn4c3)c(F)c2)c(=O)n1-c1ccccc1", "%Inh": 1}, {"smiles": "CCNCC(Cc1ccccc1)NC(=O)c1cc(Br)c(-c2ccnc3[nH]ccc23)s1.Cl.Cl", "note": "(centres unmarked) [GSK1383280]", "%Inh": 22}, {"smiles": "COc1cccc(C2=C(Nc3cccc(Cl)c3)C(=O)NC2=O)c1", "note": "[SB-341556]", "%Inh": 9}, {"smiles": "NC(=O)c1ccc(-c2cc3ncnc(SCC(=O)O)c3s2)cc1", "%Inh": 7}, {"smiles": "Cc1ccc(CC(=O)N2CCc3cc(-c4cn(C)c5ncnc(N)c45)ccc32)cc1", "note": "[GSK2634758]", "%Inh": 0}, {"smiles": "Cl.Nc1n[nH]c2cc(-c3ccccn3)ccc12", "note": "[GSK2189892]", "%Inh": 0}, {"smiles": "CCn1c(-c2nonc2N)nc2cncc(CNC3CCNCC3)c21.Cl", "note": "[SB-747651]", "%Inh": 93.4}, {"smiles": "NC(=O)Nc1sc(-c2ccc(F)cc2)cc1C(N)=O", "note": "[GW789449]", "%Inh": 0}, {"smiles": "Cn1cc(-c2cccc3c(N)c(C(N)=O)nnc23)cn1", "%Inh": 0}, {"smiles": "CN(c1cccc(CNc2nc(Nc3ccc4c(c3)CC(=O)N4)ncc2C(F)(F)F)c1)S(C)(=O)=O", "%Inh": 12}, {"smiles": "CC(=O)Nc1nc2cnc(Nc3cc(NC(=O)c4cccc(CC(C)(C)C#N)c4)ccc3C)nc2s1", "%Inh": 16}, {"smiles": "c1ccc(Oc2ccc(Nc3ccnc4ccc(-c5ccccn5)cc34)cc2)cc1", "note": "[GW407034]", "%Inh": 9}, {"smiles": "Cc1ccc(Nc2ccnc(Nc3ccc4c(c3)CS(=O)(=O)C4)n2)cc1O.Cl", "note": "[GW579362]", "%Inh": 29}, {"smiles": "CC(C)c1nc(-c2cccc(NS(=O)(=O)c3ccccc3)c2)c(-c2ccnc(Nc3ccc4c(c3)CN(C)CC4)n2)s1", "note": "[GSK1649598]", "%Inh": 28}, {"smiles": "O=C(NCC1CC1)c1ccc(-c2cc(C(=O)NC3CC3)ccc2F)cc1", "note": "[GW810445]", "%Inh": 9}, {"smiles": "CC(C)S(=O)(=O)N1CCN(Cc2ccc3c(c2)nc(NC(=O)c2ccsc2)n3C[C@H](O)c2ccccc2)CC1", "note": "[GW635815]", "%Inh": 8}, {"smiles": "Cc1ccn2nc(-c3ccc(F)cc3)c(-c3ccncc3)c2c1.Cl", "note": "[GW457859]", "%Inh": 16}]}, {"system": "PIM2", "conditions": "concentration: 1 μM,replicates: in singlicate; n = 1", "units": {"%Inh": "%"}, "values": [{"smiles": "CCCC(=O)Nc1n[nH]c2ncccc12", "note": "[SB-601436]", "%Inh": 0}, {"smiles": "O=C(NOCC1CC1)c1cc(Br)c(F)c(F)c1Nc1ccc(I)cc1Cl", "%Inh": 9}, {"smiles": "CS(=O)(=O)Nc1ccc(-c2ccnc3[nH]ccc23)cc1", "note": "[GSK993273]", "%Inh": 0}, {"smiles": "Cn1ccc2ncnc(Oc3ccc(NC(=O)Nc4cccc(C(F)(F)F)c4)c(Cl)c3)c21", "%Inh": 1}, {"smiles": "CN1CCN(CCCNc2nccc(-c3c(-c4ccc(F)cc4)nn4cc(C(N)=O)ccc34)n2)CC1", "note": "[GW622475]", "%Inh": 0}, {"smiles": "O=C(Nc1cccc(C(F)(F)F)c1)c1cccc(Oc2ccc3nccn3n2)c1", "%Inh": 7}, {"smiles": "COc1ccc(Nc2nccc(N3CCC(NC(=O)c4cccc(C#N)c4)C3)n2)cc1", "note": "(centres unmarked) [GSK1379730]", "%Inh": 0}, {"smiles": "Cc1ccc2c(-c3ccnc(Nc4ccc(C(F)(F)F)cc4)n3)cnn2n1", "note": "[GW819776]", "%Inh": 0}, {"smiles": "CN1CCN(CCNc2nc3cc(Oc4ccc(NC(=O)Nc5cc(C(F)(F)F)ccc5F)cc4)ccc3[nH]2)CC1.Cl.Cl", "note": "[GW768504]", "%Inh": 2}, {"smiles": "Cc1n[nH]c2cc(Nc3ccnc(Nc4cccc(CN5CCOCC5)c4)n3)ccc12", "note": "[GW682569]", "%Inh": 0}, {"smiles": "CN(c1ccc2c(c1)nc(NCc1ccc(F)cc1)n2C)c1ccnc(Nc2ccc(CS(C)(=O)=O)cc2)n1.Cl", "note": "[GW813244]", "%Inh": 49}, {"smiles": "CCOC(=O)N1CCC(n2cnc(-c3ccc(F)cc3)c2-c2ccnc(N)n2)CC1", "note": "[SB-219952]", "%Inh": 0}, {"smiles": "O=C(Nc1cccc(Oc2ccc3nccn3n2)c1)Nc1cccc(C(F)(F)F)c1", "%Inh": 10}, {"smiles": "Cc1cccc(-c2nc(Nc3ccncc3)c3sccc3n2)n1", "note": "[GW869641]", "%Inh": 3}, {"smiles": "C[C@@H](Oc1cc(-n2cnc3ccc(-c4ccncc4)cc32)sc1C(N)=O)c1ccccc1Cl", "note": "[GSK483724]", "%Inh": 64}, {"smiles": "CN(c1ccccc1CNc1nc(Nc2ccc3c(c2)CC(=O)N3)ncc1C(F)(F)F)S(C)(=O)=O", "%Inh": 0}, {"smiles": "C[C@@H]1CNc2c(sc3ccc4nc(-c5ccc(O)cc5)ccc4c23)C(=O)N1", "%Inh": 93.7}, {"smiles": "Cn1ccc2ncnc(Oc3ccc(NC(=O)Nc4ccnc(C(F)(F)F)c4)c(Cl)c3)c21", "%Inh": 3}, {"smiles": "CCn1c(-c2nonc2N)nc2cncc(Br)c21", "note": "[SB-738004]", "%Inh": 0}, {"smiles": "N#Cc1cccc(C(=O)NC2CCN(c3ccnc(Nc4ccc(F)cc4)n3)C2)c1", "note": "(centres unmarked) [GSK1379708]", "%Inh": 0}, {"smiles": "Cc1ccc(C(=O)Nc2ccc(Oc3ccc4nc(NC(=O)C5CC5)cn4c3)c(F)c2)c(=O)n1-c1ccccc1", "%Inh": 0}, {"smiles": "CCNCC(Cc1ccccc1)NC(=O)c1cc(Br)c(-c2ccnc3[nH]ccc23)s1.Cl.Cl", "note": "(centres unmarked) [GSK1383280]", "%Inh": 0}, {"smiles": "COc1cccc(C2=C(Nc3cccc(Cl)c3)C(=O)NC2=O)c1", "note": "[SB-341556]", "%Inh": 0}, {"smiles": "NC(=O)c1ccc(-c2cc3ncnc(SCC(=O)O)c3s2)cc1", "%Inh": 22}, {"smiles": "Cc1ccc(CC(=O)N2CCc3cc(-c4cn(C)c5ncnc(N)c45)ccc32)cc1", "note": "[GSK2634758]", "%Inh": 0}, {"smiles": "Cl.Nc1n[nH]c2cc(-c3ccccn3)ccc12", "note": "[GSK2189892]", "%Inh": 0}, {"smiles": "CCn1c(-c2nonc2N)nc2cncc(CNC3CCNCC3)c21.Cl", "note": "[SB-747651]", "%Inh": 81}, {"smiles": "NC(=O)Nc1sc(-c2ccc(F)cc2)cc1C(N)=O", "note": "[GW789449]", "%Inh": 0}, {"smiles": "Cn1cc(-c2cccc3c(N)c(C(N)=O)nnc23)cn1", "%Inh": 0}, {"smiles": "CN(c1cccc(CNc2nc(Nc3ccc4c(c3)CC(=O)N4)ncc2C(F)(F)F)c1)S(C)(=O)=O", "%Inh": 0}, {"smiles": "CC(=O)Nc1nc2cnc(Nc3cc(NC(=O)c4cccc(CC(C)(C)C#N)c4)ccc3C)nc2s1", "%Inh": 8}, {"smiles": "c1ccc(Oc2ccc(Nc3ccnc4ccc(-c5ccccn5)cc34)cc2)cc1", "note": "[GW407034]", "%Inh": 0}, {"smiles": "Cc1ccc(Nc2ccnc(Nc3ccc4c(c3)CS(=O)(=O)C4)n2)cc1O.Cl", "note": "[GW579362]", "%Inh": 0}, {"smiles": "CC(C)c1nc(-c2cccc(NS(=O)(=O)c3ccccc3)c2)c(-c2ccnc(Nc3ccc4c(c3)CN(C)CC4)n2)s1", "note": "[GSK1649598]", "%Inh": 0}, {"smiles": "O=C(NCC1CC1)c1ccc(-c2cc(C(=O)NC3CC3)ccc2F)cc1", "note": "[GW810445]", "%Inh": 0}, {"smiles": "CC(C)S(=O)(=O)N1CCN(Cc2ccc3c(c2)nc(NC(=O)c2ccsc2)n3C[C@H](O)c2ccccc2)CC1", "note": "[GW635815]", "%Inh": 0}, {"smiles": "Cc1ccn2nc(-c3ccc(F)cc3)c(-c3ccncc3)c2c1.Cl", "note": "[GW457859]", "%Inh": 0}]}]}
